Drawing on PubChem BioAssay (EPA / NIEHS), this text covers outcome and AC50 for 15 molecules.

“And” between values parts separate entries of the source, which are not always exact repeats. Identical values can stand only once. More than one record can exist for a structure, and the calls need not agree. The source made the active and inactive calls. How the source made its calls: active means hit-call score of the fitted dose curve at least 0.9, where 1 is the maximum; inactive means score below 0.9.

Read-out in test [1]: TIMP metallopeptidase inhibitor 2 (TIMP2), TIMP2 (gene 7077)
In words: BSK_KF3CT_TIMP2: BioMAP Diversity Plus: KF3CT Assay for TIMP metallopeptidase inhibitor 2 (TIMP2) Biomarker Activity (AID 2283071). As to conditions: primary human keratinocytes with fibroblasts; actives raise or lower the signal. In outline:
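Chemicals were dosed onto human skin primary co-cultures of keratinocytes and foreskin fibroblasts, and TIMP-2 was measured by ELISA after 24 hours. Activity in either direction was fitted relative to DMSO.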

Read-out in test [2]: Transforming growth factor beta 1 (TGFb1), TGFB1 (gene 7040)
In words: BSK_KF3CT_TGFb1: BioMAP Diversity Plus: KF3CT Assay for Transforming growth factor beta 1 (TGFb1) Biomarker Activity (AID 2283072). The following applies: primary human keratinocytes with fibroblasts; actives raise or lower the signal. An outline of the steps:
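KF3CT co-culture (keratinocytes + fibroblasts), 24 h exposure → TGF-b1 ELISA → bidirectional fit, DMSO = baseline. Parallel SRB total-protein staining (0.1% SRB, 10% TCA fixation, 560 nm) for cytotoxicity.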

Read-out in test [3]: C-C motif chemokine 2 (Homo sapiens) (UniProt P13500)
In words: BSK_KF3CT_MCP1: BioMAP Diversity Plus: KF3CT Assay for Monocyte Chemoattractant Protein 1 (MCP1/CCL2) Biomarker Activity (AID 2283073). As to conditions: primary human keratinocytes with fibroblasts; actives raise or lower the signal. An outline of the steps:
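ELISA readout of MCP-1 after 24 h chemical dosing of a human skin primary co-culture of keratinocytes and foreskin fibroblasts. Activity was fitted in both directions against DMSO.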

Read-out in test [4]: Matrix Metallopeptidase 9 (MMP9), MMP9 (gene 4318)
In words: BSK_KF3CT_MMP9: BioMAP Diversity Plus: KF3CT Assay for Matrix Metallopeptidase 9 (MMP9) Biomarker Activity (AID 2283074).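 On AC50: MMP9 protein level quantified by ELISA in the co-culture.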 The following applies: primary human keratinocytes with fibroblasts; actives raise or lower the signal. An outline of the steps:
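MMP-9 quantified by ELISA after 24 h chemical treatment of primary human skin keratinocyte/fibroblast co-cultures; gain or loss fitted against DMSO, with parallel SRB staining (0.1% SRB, 560 nm) for overt cytotoxicity.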

Read-out in test [5]: urokinase plasminogen activator (uPA), PLAU (gene 5328)
In words: BSK_KF3CT_uPA: BioMAP Diversity Plus: KF3CT Assay for urokinase plasminogen activator (uPA) Biomarker Activity (AID 2283075). As to conditions: primary human keratinocytes with fibroblasts; actives raise or lower the signal. An outline of the steps: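 ELISA read-out of uPA 24 h after dosing human skin keratinocytes co-cultured with foreskin fibroblasts. Signal change fitted both ways relative to DMSO; sulforhodamine B on parallel cultures marks overt cytotoxicity.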

Read-out in another test: CD40, CD40 (gene 958)
In words: BSK_LPS_CD40: BioMAP Diversity Plus: LPS Assay for CD40 Biomarker Activity (AID 2283076). As to conditions: primary human HUVEC with PBMC; actives raise or lower the signal. An outline of the steps:
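Cells were dosed, incubated 24 h, then assayed for CD40 by ELISA. Gain or loss of signal was analysed relative to DMSO controls. The culture paired human umbilical vein endothelium with peripheral blood mononuclear cells.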

Read-out in test [6]: E-selectin (Homo sapiens) (UniProt P16581)
The experiment in a line: BSK_LPS_Eselectin: BioMAP Diversity Plus: LPS Assay for Eselectin Biomarker Activity (AID 2283077). As to conditions: primary human HUVEC with PBMC; actives raise or lower the signal. An outline of the steps: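 Primary human vascular co-culture (endothelium plus PBMC) was dosed with chemical, then E-selectin quantified by ELISA at 24 h. Endpoint values derive from bidirectional curve fitting relative to DMSO.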

Read-out in test [7]: Interleukin-8 (IL8), CXCL8 (gene 3576)
The experiment in a line: BSK_LPS_IL8: BioMAP Diversity Plus: LPS Assay for Interleukin-8 (IL8) Biomarker Activity (AID 2283078). As to conditions: primary human HUVEC with PBMC; actives raise or lower the signal. In outline:
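Readout is IL-8 by ELISA, taken 24 h after compounds were added to LPS-stimulated endothelial/PBMC co-cultures. Both increases and decreases relative to DMSO control were scored through bidirectional fitting.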

The nature of test [8]: BSK_LPS_SRB: Viability Assessment in the BioMAP Diversity Plus: LPS Assay (AID 2283079).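 Further: total protein by sulforhodamine B absorbance as a cytotoxicity measure; measured one day after compound addition; fitted in both directions against DMSO so loss or gain of signal counts.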 As to conditions: primary human HUVEC with PBMC. In outline:
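Readout is SRB absorbance at 560 nm (0.1% stain, TCA-fixed parallel cultures) as a total-protein cytotoxicity measure. Cells: primary human umbilical vein endothelium plus peripheral blood mononuclear cells, 24 h after chemical exposure; DMSO served as baseline.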

Read-out in test [9]: Interleukin-1 alpha (IL1a), IL1A (gene 3552)
In words: BSK_LPS_IL1a: BioMAP Diversity Plus: LPS Assay for Interleukin-1 alpha (IL1a) Biomarker Activity (AID 2283080). As to conditions: primary human HUVEC with PBMC; actives raise or lower the signal. An outline of the steps:
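ELISA read-out of IL-1 alpha from a human primary vascular co-culture (endothelium plus PBMC) under LPS, sampled 24 hours post-dosing. Activity was fitted in both directions relative to DMSO controls.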

E-selectin (Homo sapiens), sequence (P16581 whole entry, looked up): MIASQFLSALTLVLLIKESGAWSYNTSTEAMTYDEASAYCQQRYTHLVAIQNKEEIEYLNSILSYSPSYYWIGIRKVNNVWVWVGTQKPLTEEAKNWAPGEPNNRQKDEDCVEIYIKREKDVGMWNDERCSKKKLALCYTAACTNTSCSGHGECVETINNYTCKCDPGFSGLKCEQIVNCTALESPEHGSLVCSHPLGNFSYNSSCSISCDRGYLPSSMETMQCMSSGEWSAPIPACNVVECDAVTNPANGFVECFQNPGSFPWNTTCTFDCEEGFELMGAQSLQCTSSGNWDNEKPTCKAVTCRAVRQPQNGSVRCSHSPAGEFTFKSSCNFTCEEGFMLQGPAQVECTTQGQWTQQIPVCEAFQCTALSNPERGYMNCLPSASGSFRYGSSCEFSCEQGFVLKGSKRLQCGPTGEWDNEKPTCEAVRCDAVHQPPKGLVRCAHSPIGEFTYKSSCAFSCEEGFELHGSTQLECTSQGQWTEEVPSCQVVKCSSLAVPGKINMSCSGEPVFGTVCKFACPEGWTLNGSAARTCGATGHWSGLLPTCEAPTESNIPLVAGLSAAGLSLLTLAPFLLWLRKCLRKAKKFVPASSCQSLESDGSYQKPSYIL

In the case of `C1CC2OC2CC1C1CO1` (stereo not given), the outcome was “inactive” in test [1]; “inactive” in test [2]; “inactive” in test [3]; “inactive” in test [4]; “inactive” in test [5]; “inactive” in the test with CD40, CD40 (gene 958). Further, the outcome in test [6], in test [7], in test [8] and in test [9] was inactive.

As for `Clc1ccc(Cl)cc1`, the outcome in test [1] is “inactive”; in [2] it was “inactive”; in [3], “inactive”; in test [4], “inactive”; in test [5], “inactive”; in the test with CD40, CD40 (gene 958), “inactive”. Moreover, the result in [6], in test [7], in test [8] and in test [9] was inactive.

Broadly, the AC50 is the concentration giving half of the maximal activity seen. Consider `Oc1ccc(C(c2ccc(O)cc2)(C(F)(F)F)C(F)(F)F)cc1`, for which the AC50 was 21.1 µM (active) in test [1]; 23.7 µM (active) in test [2]; 17.7 µM (active) in [3]; 20 µM (active) in [4]; 34.2 µM (active) in [5]; 18 µM (active) in the test with CD40, CD40 (gene 958). Further, the AC50 in test [6] is 32.4 µM (active); in [7], 32.1 µM (active); in [8], 28 µM (active); in [9], 20.2 µM (active).

Consider `O=S(=O)(O)C(F)(F)C(F)(F)C(F)(F)C(F)(F)F`, for which the outcome in test [1] is “inactive”; in test [2], “inactive”; in [3], “inactive”; in test [4] it was “inactive”; in [5], “inactive”; in the test with CD40, CD40 (gene 958), “inactive”. Moreover, the outcome in test [6], in test [7], in test [8] and in [9] was inactive.

Consider `Cc1cc(O)ccc1Cl`, for which the outcome in test [1] is “inactive”; in [2] it was “inactive”; in test [3] it was “inactive”; in test [4], “inactive”; in test [5] it was “inactive”; with CD40, CD40 (gene 958), “inactive”. Also, the result in test [6], in test [7], in [8] and in test [9] was inactive.

`CCNc1nc(NC(C)C)nc(SC)n1`: the outcome in test [1], in [2], in test [3], in test [4], in test [5] and in [6] was inactive. Moreover, the outcome in test [7], in test [8] and in test [9] was inactive.

On to `Oc1ccc(Cl)cc1Cl`, for which the outcome is “inactive” in test [1]; “inactive” in test [2]; “inactive” in [3]; “inactive” in test [4]; “inactive” in test [5]; “inactive” in the test with CD40, CD40 (gene 958). Also, the outcome in test [6], in test [7], in test [8] and in [9] was inactive.

Consider `O=NN(c1ccccc1)c1ccccc1`, for which the outcome in test [1] is “inactive”; in test [2], “inactive”; in test [3], “inactive”; in test [4], “inactive”; in test [5], “inactive”; with CD40, CD40 (gene 958) it was “inactive”. The result in [6], in test [7], in [8] and in test [9] was inactive.

For the molecule `Nn1cnnc1`, the outcome is “inactive” in test [1]; “inactive” in [2]; “inactive” in test [3]; “inactive” in test [4]; “inactive” in test [5]; “inactive” in the test with CD40, CD40 (gene 958). In addition, the outcome in test [6], in test [7], in test [8] and in test [9] was inactive.

As to `Oc1c(Cl)c(Cl)c(Cl)c(Cl)c1Cl`, the AC50 in [1] is 2.02 µM (active) and 17.3 µM (active); in [2], 15 µM (active); in test [3], 10.8 µM (active); in [4] it was 6.97 µM (active) and 6.46 µM (active); in [5], 27.4 µM (active); in test [6] it was 27.1 µM (active). For the same molecule, the AC50 was 33.1 µM (active) in [7]; 15.1 µM (active) and 26.4 µM (active) in test [8]; 34.4 µM (active) in test [9]. Besides, the result in [2], in test [3], in test [5], in test [6], in test [7] and in test [9] was inactive.

Turning to `NS(=O)(=O)C(F)(F)C(F)(F)C(F)(F)C(F)(F)C(F)(F)C(F)(F)C(F)(F)C(F)(F)F`, the AC50 is 26 µM (active) and 40.7 µM (active) and 44.4 µM (active) in test [1]; 9.43 µM (active) in test [2]; 33.4 µM (active) and 48.9 µM (active) and 52.2 µM (active) in test [3]; 12.2 µM (active) and 19.9 µM (active) and 20.4 µM (active) in test [4]; 13.5 µM (active) and 20.9 µM (active) and 21.5 µM (active) in test [5]; 23.9 µM (active) and 39.6 µM (active) and 39.1 µM (active) with CD40, CD40 (gene 958). For the same molecule, the AC50 in test [6] is 29.7 µM (active) and 54.3 µM (active) and 58.5 µM (active); in [7] it was 30.1 µM (active) and 45.6 µM (active) and 49.8 µM (active); in test [8] it was 28.9 µM (active) and 44.6 µM (active) and 44.3 µM (active); in test [9] it was 32.1 µM (active) and 48.7 µM (active) and 52.2 µM (active).

With `Cc1cc2c3c(c1)C(c1ccccc1)=N[C@@H](NC(=O)c1ccncc1)C(=O)N3CC2`, the result in test [1], in test [2], in test [3], in test [4], in [5] and in test [6] was inactive. Also, the result in test [7] and in test [8] was inactive. In addition, the half-maximal activity concentration (AC50) in the test with CD40, CD40 (gene 958) is 3.97 µM (active); in test [9], 3.97 µM (active).

For the molecule `COS(=O)(=O)OC`, the outcome in [1] was “inactive”; in test [2] it was “inactive”; in [3] it was “inactive”; in test [4] it was “inactive”; in test [5], “inactive”; with CD40, CD40 (gene 958) it was “inactive”. In addition, the result in test [6], in [7], in [8] and in test [9] was inactive.

Regarding `CCOC(=O)C(O)(c1ccc(Cl)cc1)c1ccc(Cl)cc1`, the outcome in test [1], in test [2], in test [3], in [4] and in test [5] was inactive. The AC50 in the test with CD40, CD40 (gene 958) is 26.1 µM (active); in [6] it was 31.5 µM (active); in test [7], 35.2 µM (active); in [8] it was 34.2 µM (active); in [9], 30.3 µM (active).

For `O=S(=O)(O)C(F)(F)C(F)(F)C(F)(F)C(F)(F)C(F)(F)C(F)(F)F`, the outcome in [1] was “inactive”; in test [2], “inactive”; in [3] it was “inactive”; in test [4] it was “inactive”; in test [5], “inactive”; with CD40, CD40 (gene 958), “inactive”. Also, the result in [6], in test [7], in [8] and in [9] was inactive. Also, the half-maximal activity concentration (AC50) in test [7] is 14.6 µM (active) and 43.9 µM (active).
